Bioassay records deposited in PubChem BioAssay by National Center for Advancing Translational Sciences (NCATS).
TRPV1 ag: HTS Assay for Compounds that Act as Agonists of the Vanilloid Receptor 1; Transient receptor potential cation channel subfamily V member 1 (Homo sapiens), Q8NER1; TRPV1-expressing cells, Fluo-8 calcium influx, agonist mode; activation, % at 8.33 µM; hit rate 0.19% among 320,000; AID 540275, 2011; in the data active = activation above about 80%; inconclusive = between about 30% and that limit; note: 0% is about no effect
Target sequence (Q8NER1 whole entry, looked up): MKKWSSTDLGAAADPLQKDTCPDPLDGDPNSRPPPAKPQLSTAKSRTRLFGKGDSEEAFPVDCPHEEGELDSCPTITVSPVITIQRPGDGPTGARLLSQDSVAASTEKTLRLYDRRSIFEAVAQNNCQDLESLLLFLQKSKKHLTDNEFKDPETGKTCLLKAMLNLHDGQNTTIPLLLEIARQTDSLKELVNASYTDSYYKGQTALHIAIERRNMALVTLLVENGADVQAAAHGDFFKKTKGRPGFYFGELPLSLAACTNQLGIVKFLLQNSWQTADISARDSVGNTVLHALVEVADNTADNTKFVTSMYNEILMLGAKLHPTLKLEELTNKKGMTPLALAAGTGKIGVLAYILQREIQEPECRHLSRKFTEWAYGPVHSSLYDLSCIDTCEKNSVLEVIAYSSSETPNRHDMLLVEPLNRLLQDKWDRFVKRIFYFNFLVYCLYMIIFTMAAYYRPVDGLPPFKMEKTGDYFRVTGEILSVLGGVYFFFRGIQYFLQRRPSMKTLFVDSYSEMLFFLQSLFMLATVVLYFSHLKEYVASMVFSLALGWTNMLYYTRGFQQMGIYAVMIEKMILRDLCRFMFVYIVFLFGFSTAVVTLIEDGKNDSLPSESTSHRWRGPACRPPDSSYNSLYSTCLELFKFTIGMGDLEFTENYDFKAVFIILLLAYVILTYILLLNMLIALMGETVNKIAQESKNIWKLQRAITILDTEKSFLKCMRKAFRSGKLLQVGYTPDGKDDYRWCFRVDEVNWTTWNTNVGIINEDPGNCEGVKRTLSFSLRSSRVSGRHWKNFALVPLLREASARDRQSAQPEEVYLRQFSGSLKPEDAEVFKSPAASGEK
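Cells expressing TRPV1 were dye-loaded with Fluo-8 and read kinetically: 10 s baseline, 3 min after compound (agonist portion), then 2 min after EC20 capsaicin (allosteric enhancer portion). Calcium-bound dye fluorescence at 480/520 nm.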
Giardia kill: Small Molecules that selectively kill Giardia lamblia: qHTS; activity change, % at 7.66 µM, hits read low; Giardia lamblia trophozoite viability; AID 540267, 2011; hit rate 0.15% among 340,000; in the data active = activity change below about -80%; inconclusive = between about -30% and that limit;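 note: parasites exposed to compound for two days anaerobically before the ATP read; % is set by controls: 0 for no effect and ±100 for the full control effect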
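Giardia trophozoites, 100 cells per well, were exposed to compounds for 48 hrs at 37 deg C under anaerobic conditions; viability was then read as ATP content by bioluminescence after 15-30 min at room temperature.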
ELG1 repair inh: qHTS screen for small molecules that inhibit ELG1-dependent DNA repair in human embryonic kidney (HEK293T) cells expressing luciferase-tagged ELG1 | Potency, µM (titrated, usually from 46.1 µM), for inactives: at the top dose activity change, negative = inhibition, hits mostly inhibitors | AID 504467, 2011 | hit rate 2.3% among 330,000 | HEK293T ELG1-luciferase reporter, luminescence, 16 h; DNA damage induced by 5-fluorouridine; note: potency is the fitted concentration of half-maximal effect; % is set by controls: 0 for no effect and ±100 for the full control effect; nearly all actives have a fitted effect of over 55% in size
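HEK293T cells expressing luciferase-tagged ELG1 (2,000/well) received 5-Fluorouridine plus compound or DMSO for 16 hr at 37 °C. Luciferase was read by ONE-Glo luminescence after 30 min at room temperature.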
FUS suppressor: qHTS for Suppressors of FUS Proteinopathy: Primary screen using FUS-linked yeast assay | S. cerevisiae FUS-expressing, growth rescue, OD600, 24 h | Potency, µM (series often up to 76.6 µM), most hits filed as activators | hit rate 0.24% among 390,000 | AID 1347120, 2019;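 note: potency is the fitted concentration of half-maximal effect; plate controls were DMSO vehicle for no effect and reference control for full effect; nearly all actives have a fitted effect of over 55% in size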
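S. cerevisiae expressing FUS from galactose induction served as the toxicity model. Growth after 24hr at 30C, read as absorbance at 600 nm, indicates suppression of toxicity; compounds dosed at several concentrations.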
TRPV1 PAM: HTS Assay for Compounds that Act as Potentiators of the Vanilloid Receptor 1; Transient receptor potential cation channel subfamily V member 1 (Homo sapiens), Q8NER1; TRPV1-expressing cells, Fluo-8 calcium influx, capsaicin EC20 potentiation; potentiation, % at 8.33 µM; hit rate 0.02% among 320,000; in the data active = potentiation above about 80%; inconclusive = between about 30% and that limit; note: 0% is about no effect
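Cells expressing TRPV1 were dye-loaded with Fluo-8 and read kinetically: 10 s baseline, 3 min after compound (agonist portion), then 2 min after EC20 capsaicin (allosteric enhancer portion). Calcium-bound dye fluorescence at 480/520 nm.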
Starred values were filed as active, the others as inactive. Rows were chosen to be rich in hits. Some 2.3% of all compounds tested hit in one or more screens of this group. Unless noted, calls come from the whole dose curve; as a rule, active = well fitted curve in the direction sought with a large enough effect; inconclusive = small, poorly fitted or top-dose-only effect, or another doubt; inactive = no such curve, though single readings can be large; an effect the other way counts as inactive or inconclusive.

For COc1ccc2c3n([n+]([O-])c2c1)CCN=C3c1cc(Cl)c(N)c(Cl)c1 the results were TRPV1 ag 0, Giardia kill -93*, ELG1 repair inh -1%, FUS suppressor inactive and TRPV1 PAM inconclusive.
CCCCCCCCN1C(=O)[C@@H](CC(=O)N2CCSCC2)C[C@@]2(C(=O)OC)C1=C[C@H](C(C)C)O[C@@H]2C1CC1 was read as FUS suppressor 4.5µM*.
Cc1cccc(-c2nc(C)c(CCNC(=O)C(=O)Nc3cccc(Cl)c3C)s2)c1 was read as FUS suppressor inactive.
`CC1CCN(c2ccc(-c3cccs3)nn2)CC1` gave TRPV1 ag inconclusive, Giardia kill -94*, ELG1 repair inh inconclusive, FUS suppressor inactive and TRPV1 PAM -7.
For Cn1cc(C(=O)NCc2ccc(Cl)cc2)c(=O)c2cc(S(=O)(=O)N3CCCCCC3)ccc21 the results were FUS suppressor inactive.
`CCN(CCCNC(=O)c1ccc(Sc2ccc(Cl)cc2)c(NC(C)=O)c1)c1cccc(C)c1` gave FUS suppressor inactive.
For COC(=O)c1ccccc1NC(=S)N(Cc1ccc2c(c1)OCO2)Cc1cc2ccc(OC)cc2[nH]c1=O the results were TRPV1 ag 2, Giardia kill 14, ELG1 repair inh 7.3µM* and TRPV1 PAM 11.
For Cc1ccc(-n2nc(C(=O)Nc3ccc(Cl)cn3)c3c4ccccc4n(C)c3c2=O)cc1 the results were FUS suppressor inactive.
`COc1cc2c(cc1OC)C(c1ccccc1)N(Cc1ccc(S(=O)(=O)NC(=O)c3ccco3)cc1)CC2` (configuration not stated) gave FUS suppressor inactive.
For CCOC(=O)c1sc2nc(C)nc(N3CCN(S(=O)(=O)c4ccccc4)CC3)c2c1C the results were Giardia kill -3, ELG1 repair inh 23µM* and FUS suppressor inactive.
Screening C#CCOCCOCCOCCNc1nc(N2CCN(C(=O)CCCCCCCCCCNC(=O)[C@H]([C@@H](C)CC)n3cc(CCCCCN)nn3)CC2)nc(N2CCN(C(=O)CCCCCCCCCCNC(=O)[C@@H]([C@H](C)O)n3cc(C)nn3)CC2)n1 returned TRPV1 ag -2, Giardia kill 11, ELG1 repair inh inconclusive, FUS suppressor 13µM* and TRPV1 PAM -67.
COc1c(C)cc(C(=O)C2CCCN(C(=O)c3ccc4[nH]ccc4c3)C2)cc1C (configuration not stated) was read as TRPV1 ag 4, Giardia kill 6, ELG1 repair inh inconclusive, FUS suppressor inactive and TRPV1 PAM 6.
Screening O=C(c1ccc(F)cc1)N1CCC(c2nc(-c3ccc(S(=O)(=O)N4CCCC4)cc3)no2)CC1 returned FUS suppressor inactive.
Screening COc1ccc(-n2c(N)c(C(=O)NCc3ccco3)c3nc4ccccc4nc32)cc1OC returned TRPV1 ag 4, Giardia kill 12, ELG1 repair inh 6.5µM*, FUS suppressor inactive and TRPV1 PAM -4.
Screening O=C(N/N=C/c1ccsc1)c1ccccn1 returned TRPV1 ag 27, Giardia kill 13, ELG1 repair inh inconclusive, FUS suppressor inactive and TRPV1 PAM -26.
Screening COc1ccc(-c2onc(C)c2-c2cscn2)c(O)c1 returned TRPV1 ag 2, Giardia kill -9, ELG1 repair inh -17%, FUS suppressor inactive and TRPV1 PAM 4.
`CN(CC(=O)Nc1cccc(F)c1)C(=O)c1ccccc1Sc1ccccc1C#N` gave TRPV1 ag 2, Giardia kill -8, ELG1 repair inh 16µM*, FUS suppressor inconclusive and TRPV1 PAM -9.
For NC(=O)CSc1nc2scc(-c3ccco3)c2c(=O)n1-c1ccccc1 the results were TRPV1 ag -3, Giardia kill 10, ELG1 repair inh -14%, FUS suppressor 22µM* and TRPV1 PAM -6.
For CCOC(=O)c1sc(NC(=O)c2nc3nc(C)cc(C(F)F)n3n2)c(C(=O)OC(C)C)c1C the results were FUS suppressor inactive.
